According to PubChem BioAssay (NCI):
Compounds without any hit were thinned out: in the full panel of roughly 83,000, 20% have a hit.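 The test compound was applied at a single concentration to cells in 96-well plates for 48 hours, and percent growth was recorded.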 A number with no mark means an inactive call. Active and inactive are the calls of the source. The calls were made as follows: active = growth percent below 10; inactive = the rest.

Legend:
Test in all cases: NCI-60 one-dose screen, 48 h (100 = growth as untreated, 0 = no growth, -100 = all killed)
Settings in all cases: 10 µM unless noted
HCT-15 colon = system: HCT-15 colon
HT29 colon = system: HT29 colon
SNB-75 CNS = system: SNB-75 CNS
SNB-19 CNS = system: SNB-19 CNS
U251 CNS = system: U251 CNS
PC-3 prostate = system: PC-3 prostate
SK-MEL-5 melanoma = system: SK-MEL-5 melanoma
UACC-62 melanoma = system: UACC-62 melanoma
LOX IMVI melanoma = system: LOX IMVI melanoma
SK-MEL-28 melanoma = system: SK-MEL-28 melanoma
SK-MEL-2 melanoma = system: SK-MEL-2 melanoma
EKVX NSCLC = system: EKVX NSCLC
SN12C renal = system: SN12C renal
UO-31 renal = system: UO-31 renal
TK-10 renal = system: TK-10 renal
ACHN renal = system: ACHN renal
CAKI-1 renal = system: CAKI-1 renal
A498 renal = system: A498 renal
CCRF-CEM leukemia = system: CCRF-CEM leukemia
MOLT-4 leukemia = system: MOLT-4 leukemia

SMILES	growth (HCT-15 colon) [%]	growth (HT29 colon)	growth (SNB-75 CNS)	growth (SNB-19 CNS) [%]	growth (U251 CNS) [%]	growth (PC-3 prostate) [%]	growth (SK-MEL-5 melanoma)	growth (UACC-62 melanoma)	growth (LOX IMVI melanoma)	growth (SK-MEL-28 melanoma) [%]	growth (SK-MEL-2 melanoma)	growth (EKVX NSCLC) [%]	growth (SN12C renal) [%]	growth (UO-31 renal)	growth (TK-10 renal) [%]	growth (ACHN renal)	growth (CAKI-1 renal) [%]	growth (A498 renal)	growth (CCRF-CEM leukemia) [%]	growth (MOLT-4 leukemia)
S=C(Cc1ccccc1)N1CCN(c2ccccc2Cl)CC1	106	100%	96.8%	116	99.2	86.6	90.9%	86.2%	105%	119	99.7%	94.5	107	82.4%	116	108%	85.2	90.7%	89.1	82.1%
CCC1=CC2CN(C1)Cc1c([nH]c3ccccc13)[C@@](C(=O)OC)(c1cc3c(cc1OC)N(C)[C@H]1[C@@](O)(C(=O)OC)[C@H](OC(C)=O)[C@]4(CC)C=CCN5CC[C@]31[C@@H]54)C2 (stereo not given in full)	21.5	2.55% (active)	-5.65% (active)	53.6	11	34.5	-46.9% (active)	43.6%	20%	62.1	5.95% (active)	68.6	36.9	51.5%	41.2	34.1%	44.3	-14.6% (active)	19.1	6.56% (active)
COc1cc2ncnc(Nc3ccc(S(=O)(=O)Nc4nccs4)cc3)c2cc1OCCCN1CCOCC1	104	106%	95.1%	104	100	99	108%	98.7%	97.2%	109	99.2%	111	98	83.6%	103	103%	91.7	115%	105	105%
COc1ccc(-c2cc(-c3cn(-c4cccc(Cl)c4)nc3-c3ccc(OC)cc3)[nH]c(=S)n2)cc1	95.4	20.6%	102%	81.6	72.6	67.3	88.5%	88%	7.63% (active)	95.5	88.9%	90.4	73.6	84.7%	93.8	80.5%	104	69.3%	73.6	42.4%
O=C(Nc1cccc(N=Cc2c(O)ccc3ccccc23)c1)c1ccccc1	93.6	90.9%	77.9%	101	92.6	86.9	91.3%	94.4%	96.1%	107	87.9%	93.8	99	65.9%	92.4	96.3%	84.7	103%	90.8	147%
O=S1(=O)NCCCN1CCNc1nccc(-c2c(-c3cccc(O)c3)nc3sccn23)n1	95.5	56.2%	37.9%	119	77.4	106	74.2%	-6.85% (active)	20.1%	24	29.4%	141	43.4	94.1%	121	50.5%	67.4	98.9%	60.1	65.2%
CCCCCCCCOC(=O)C(C)OC(=O)OCCOCCOC(=O)OC(C)C(=O)OCCCCCCCC (stereo not given)	111	115%	102%	104	106	87.7	107%	94.2%	101%	106	110%	94	99.3	87.5%	115	98.8%	95.8	119%	102	108%
CC(C)[C@@]12C[C@@H](OC(=O)C3CO3)[C@@](C)(O1)[C@@H]1CC[C@@H](C)[C@H]1[C@@H]2OC(=O)/C=C/c1ccccc1 (stereo not given in full)	98.1	93.9%	80.5%	94.4	76.1	86.2	97.6%	77.4%	88.5%	110	87.9%	82.3	58.6	-3.56% (active)	119	5.97% (active)	51.7	-31.7% (active)	88.5	79.9%
